Activity calls are given as the source filed them. How the source made its calls: active means hit-call score of the fitted dose curve at least 0.9, where 1 is the maximum; inactive means score below 0.9.
Experiments:
[1] = read-out: Tissue plasminogen activator (tPA), PLAT (gene 5327); test: BSK_BE3C_tPA: BioMAP Diversity Plus: BE3C Assay for Tissue plasminogen activator (tPA) Biomarker Activity (AID 2283041); settings: primary human bronchial epithelial cells; actives raise or lower the signal;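 further: tPA level quantified by ELISA one day after compound addition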
Procedure, shortened: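 Bidirectional curve fitting relative to DMSO defined activity, with tPA detected by ELISA in chemically treated human bronchial epithelial primary cells at 24 hours.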

[2] = read-out: Interleukin-8 (IL8), CXCL8 (gene 3576); test: BSK_CASM3C_IL8: BioMAP Diversity Plus: CASM3C Assay for Interleukin-8 (IL8) Biomarker Activity (AID 2283042); settings: primary human coronary artery smooth muscle cells; actives raise or lower the signal;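 further: IL-8 protein level quantified by ELISA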
[3] = read-out: Human Leukocyte Antigen - DR isotype (HLADR), HLA-DRA (gene 3122); test: BSK_CASM3C_HLADR: BioMAP Diversity Plus: CASM3C Assay for Human Leukocyte Antigen - DR isotype (HLADR) Biomarker Activity (AID 2283043); settings: primary human coronary artery smooth muscle cells; actives raise or lower the signal;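 further: cell-surface HLA-DR protein level quantified by ELISA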
[4] = read-out: Macrophage colony-stimulating factor (MCSF), CSF1 (gene 1435); test: BSK_CASM3C_MCSF: BioMAP Diversity Plus: CASM3C Assay for Macrophage colony-stimulating factor (MCSF) Biomarker Activity (AID 2283044); settings: primary human coronary artery smooth muscle cells; actives raise or lower the signal;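 further: M-CSF protein amount quantified by ELISA after 24 h exposure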
[5] = read-out: Low-density lipoprotein receptor (LDLR), LDLR (gene 3949); test: BSK_CASM3C_LDLR: BioMAP Diversity Plus: CASM3C Assay for Low-density lipoprotein receptor (LDLR) Biomarker Activity (AID 2283045); settings: primary human coronary artery smooth muscle cells; actives raise or lower the signal;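 further: LDLR protein level on the cell surface quantified by ELISA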
[6] = read-out: Monocyte Chemoattractant Protein-1 (MCP1), CCL2 (gene 6347); test: BSK_CASM3C_MCP1: BioMAP Diversity Plus: CASM3C Assay for Monocyte Chemoattractant Protein-1 (MCP1) Biomarker Activity (AID 2283046); settings: primary human coronary artery smooth muscle cells; actives raise or lower the signal;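 further: MCP-1 level quantified by ELISA 24 h after dosing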
[7] = BSK_CASM3C_Proliferation: Cell Proliferation Assessment in the BioMAP Diversity Plus: CASM3C Assay (AID 2283047); settings: primary human coronary artery smooth muscle cells;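 further: sulforhodamine B total protein stain as relative cell number at 560 nm; sub-confluent cells exposed 48 h before staining; fitted both ways against DMSO so gain or loss of cell number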
[8] = read-out: Monokine induced gamma interferon (MIG), CXCL9 (gene 4283); test: BSK_CASM3C_MIG: BioMAP Diversity Plus: CASM3C Assay for Monokine induced gamma interferon (MIG) Biomarker Activity (AID 2283048); settings: primary human coronary artery smooth muscle cells; actives raise or lower the signal;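 further: MIG protein level measured by ELISA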
[9] = read-out: serum amyloid A (SAA), SAA1 (gene 6288); test: BSK_CASM3C_SAA: BioMAP Diversity Plus: CASM3C Assay for serum amyloid A (SAA) Biomarker Activity (AID 2283049); settings: primary human coronary artery smooth muscle cells; actives raise or lower the signal;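 further: SAA protein level quantified by ELISA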
[10] = BSK_CASM3C_SRB: Viability Assessment in the BioMAP Diversity Plus: CASM3C Assay (AID 2283050); settings: primary human coronary artery smooth muscle cells;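 further: cells exposed to compound for 24 h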
[11] = read-out: Thrombomodulin, THBD (gene 7056); test: BSK_CASM3C_Thrombomodulin: BioMAP Diversity Plus: CASM3C Assay for Thrombomodulin Biomarker Activity (AID 2283051); settings: primary human coronary artery smooth muscle cells; actives raise or lower the signal;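 further: thrombomodulin protein level measured by ELISA 24 h after dosing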
[12] = read-out: Tissue Factor, F3 (gene 2152); test: BSK_CASM3C_TissueFactor: BioMAP Diversity Plus: CASM3C Assay for Tissue Factor Biomarker Activity (AID 2283052); settings: primary human coronary artery smooth muscle cells; actives raise or lower the signal;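 further: cell surface tissue factor protein level read by ELISA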
[13] = read-out: Interferon-gamma inducible Protein 10 (IP10), CXCL10 (gene 3627); test: BSK_hDFCGF_IP10: BioMAP Diversity Plus: hDFCGF Assay for Interferon-gamma inducible Protein 10 (IP10) Biomarker Activity (AID 2283053); settings: primary human foreskin fibroblasts; actives raise or lower the signal
Procedure, shortened: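 IP-10 levels, quantified by ELISA, are taken from human foreskin fibroblast cultures 24 h after chemical treatment, with DMSO serving as negative control and baseline for bidirectional analysis.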

[14] = read-out: Urokinase-type plasminogen activator receptor (uPAR), PLAUR (gene 5329); test: BSK_CASM3C_uPAR: BioMAP Diversity Plus: CASM3C Assay for Urokinase-type plasminogen activator receptor (uPAR) Biomarker Activity (AID 2283054); settings: primary human coronary artery smooth muscle cells; actives raise or lower the signal;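 further: cell-surface uPAR protein level quantified by ELISA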
[15] = read-out: Vascular cell adhesion molecule 1 (VCAM1), VCAM1 (gene 7412); test: BSK_CASM3C_VCAM1: BioMAP Diversity Plus: CASM3C Assay for Vascular cell adhesion molecule 1 (VCAM1) Biomarker Activity (AID 2283055); settings: primary human coronary artery smooth muscle cells; actives raise or lower the signal;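 further: VCAM-1 protein level quantified by ELISA on the cells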
[16] = read-out: Collagen III, COL3A1 (gene 1281); test: BSK_hDFCGF_CollagenIII: BioMAP Diversity Plus: hDFCGF Assay for Collagen III Biomarker Activity (AID 2283056); settings: primary human foreskin fibroblasts; actives raise or lower the signal
Procedure, shortened: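 Human foreskin fibroblast primary cultures sampled 24 h after dosing; Collagen III quantified by ELISA. Signal fitted bidirectionally against DMSO baseline.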

[17] = read-out: Epidermal growth factor receptor (EGFR), EGFR (gene 1956); test: BSK_hDFCGF_EGFR: BioMAP Diversity Plus: hDFCGF Assay for Epidermal growth factor receptor (EGFR) Biomarker Activity (AID 2283057); settings: primary human foreskin fibroblasts; actives raise or lower the signal
Procedure, shortened: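 Measured by ELISA: EGFR levels on primary human foreskin fibroblasts 24 h after chemical treatment, analysed relative to DMSO with bidirectional fitting.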

[18] = read-out: Interleukin-8 (IL8), CXCL8 (gene 3576); test: BSK_hDFCGF_IL8: BioMAP Diversity Plus: hDFCGF Assay for Interleukin-8 (IL8) Biomarker Activity (AID 2283058); settings: primary human foreskin fibroblasts; actives raise or lower the signal
Procedure, shortened: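 Primary human foreskin fibroblasts (hDFCGF system) dosed with chemical; IL-8 measured by ELISA 24 hours later. Bidirectional curve fitting relative to DMSO baseline; cytotoxicity tracked in parallel cultures by SRB total protein staining.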

[19] = BSK_hDFCGF_Proliferation: Cell Proliferation Assessment in the BioMAP Diversity Plus: hDFCGF Assay (AID 2283059); settings: primary human foreskin fibroblasts;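 further: curves fitted for both rise and fall of signal versus DMSO baseline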
Procedure, shortened: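 Total protein read at 560 nm after 0.1% SRB staining of TCA-fixed human skin fibroblasts, […]. Activity is fitted in both directions relative to DMSO as baseline.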

[20] = read-out: Macrophage colony-stimulating factor (MCSF), CSF1 (gene 1435); test: BSK_hDFCGF_MCSF: BioMAP Diversity Plus: hDFCGF Assay for Macrophage colony-stimulating factor (MCSF) Biomarker Activity (AID 2283060); settings: primary human foreskin fibroblasts; actives raise or lower the signal
Procedure, shortened: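 Human foreskin fibroblast primary cultures; M-CSF measured by ELISA 24 hours after chemical dosing. Bidirectional fitting relative to DMSO, with overt cytotoxicity tracked by parallel SRB total-protein staining (0.1% SRB, 10% TCA fixation, 560 nm).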

[21] = BSK_hDFCGF_SRB: Viability Assessment in the BioMAP Diversity Plus: hDFCGF Assay (AID 2283061); settings: primary human foreskin fibroblasts;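 further: cells exposed to compound for 24 h before the read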
Procedure, shortened: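 Human foreskin fibroblasts in 96-well plates were treated 24 h. Total protein was measured by 0.1% SRB staining after 10% TCA fixation, read at 560 nm. Data were fitted bidirectionally against DMSO.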

[22] = read-out: TIMP metallopeptidase inhibitor 1 (TIMP1), TIMP1 (gene 7076); test: BSK_hDFCGF_TIMP1: BioMAP Diversity Plus: hDFCGF Assay for TIMP metallopeptidase inhibitor 1 (TIMP1) Biomarker Activity (AID 2283062); settings: primary human foreskin fibroblasts; actives raise or lower the signal
Procedure, shortened: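 Human foreskin fibroblast primary cultures dosed for 24 h; secreted/surface TIMP-1 quantified by ELISA. Bidirectional curve fitting against DMSO baseline; cytotoxicity tracked in parallel cultures by SRB total-protein staining.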

[23] = read-out: Matrix Metallopeptidase 1 (MMP1), MMP1 (gene 4312); test: BSK_hDFCGF_MMP1: BioMAP Diversity Plus: hDFCGF Assay for Matrix Metallopeptidase 1 (MMP1) Biomarker Activity (AID 2283064); settings: primary human foreskin fibroblasts; actives raise or lower the signal
Procedure, shortened: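 Primary human foreskin fibroblasts exposed to chemicals for 24 h; MMP1 measured by ELISA. Cytotoxicity tracked by SRB staining in parallel cultures; bidirectional fit relative to DMSO.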

[24] = read-out: Vascular cell adhesion molecule 1 (VCAM1), VCAM1 (gene 7412); test: BSK_hDFCGF_VCAM1: BioMAP Diversity Plus: hDFCGF Assay for Vascular cell adhesion molecule 1 (VCAM1) Biomarker Activity (AID 2283065); settings: primary human foreskin fibroblasts; actives raise or lower the signal
Procedure, shortened: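 Human foreskin fibroblast primary cells dosed with chemical, VCAM-1 measured by ELISA at 24 h. Bidirectional curve fitting relative to DMSO as negative control/baseline.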

[25] = read-out: Intercellular Adhesion Molecule 1 (ICAM1), ICAM1 (gene 3383); test: BSK_KF3CT_ICAM1: BioMAP Diversity Plus: KF3CT Assay for Intercellular Adhesion Molecule 1 (ICAM1) Biomarker Activity (AID 2283067); settings: primary human keratinocytes with fibroblasts; actives raise or lower the signal
Procedure, shortened: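 Human keratinocyte–foreskin fibroblast co-culture was treated for 24 h. Cell-surface ICAM-1 was quantified by ELISA, fitted bidirectionally relative to DMSO. Cytotoxicity was checked in parallel cultures by SRB total-protein staining.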

[26] = read-out: Interferon-gamma inducible Protein 10 (IP10), CXCL10 (gene 3627); test: BSK_KF3CT_IP10: BioMAP Diversity Plus: KF3CT Assay for Interferon-gamma inducible Protein 10 (IP10) Biomarker Activity (AID 2283068); settings: primary human keratinocytes with fibroblasts; actives raise or lower the signal
Procedure, shortened: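 Human keratinocyte plus foreskin fibroblast primary co-culture exposed to test chemical for 24 h; IP-10 measured by ELISA. Concentration-response fitted bidirectionally against DMSO control as baseline.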

[27] = read-out: Interleukin-1 alpha (IL1a), IL1A (gene 3552); test: BSK_KF3CT_IL1a: BioMAP Diversity Plus: KF3CT Assay for Interleukin-1 alpha (IL1a) Biomarker Activity (AID 2283070); settings: primary human keratinocytes with fibroblasts; actives raise or lower the signal
Procedure, shortened: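 Primary human keratinocyte plus foreskin fibroblast co-culture, dosed and measured at 24 h in 96-well plates. IL-1a level quantified by ELISA; bidirectional fit relative to DMSO.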

[28] = read-out: TIMP metallopeptidase inhibitor 2 (TIMP2), TIMP2 (gene 7077); test: BSK_KF3CT_TIMP2: BioMAP Diversity Plus: KF3CT Assay for TIMP metallopeptidase inhibitor 2 (TIMP2) Biomarker Activity (AID 2283071); settings: primary human keratinocytes with fibroblasts; actives raise or lower the signal
Procedure, shortened: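 Keratinocyte–fibroblast co-culture, 24 h exposure; TIMP-2 ELISA, DMSO-normalised bidirectional fit. Parallel SRB (0.1%, TCA-fixed, 560 nm) total-protein staining gauges cytotoxicity.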

[29] = read-out: Matrix Metallopeptidase 9 (MMP9), MMP9 (gene 4318); test: BSK_KF3CT_MMP9: BioMAP Diversity Plus: KF3CT Assay for Matrix Metallopeptidase 9 (MMP9) Biomarker Activity (AID 2283074); settings: primary human keratinocytes with fibroblasts; actives raise or lower the signal
Procedure, shortened: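 Human keratinocyte and foreskin fibroblast co-culture exposed to chemicals for 24 h; MMP9 biomarker measured by ELISA, bidirectional fitting relative to DMSO; cytotoxicity tracked by SRB total protein staining in parallel cultures.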

Measured: outcome

CCCC[N+](CCCC)(CCCC)CCCC
inactive: all assays above
